Among all 220,000 compounds or so, about 2,000 (0.91%) were called active. Not shown: some 2% with an inconclusive outcome. A selection follows. Entries with a potency or affinity are not part of this list. Values without a mark were called inactive. Cut-off read from the data, not from the text of the source: inconclusive = inhibition above about 80% without an active follow-up result; inactive = below that; test concentration not stated here.

The assay in a line: M. tuberculosis H37Rv growth inhibitors, H37Rv strain (AID 1626).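 Note: bacteria incubated seven days before Alamar blue readout; 0% = bacteria only wells and 100% = bacteria with antibiotic wells.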 As to conditions: active compounds read high, concentration not given here.
In general, inhibition refers to the drop in the measured response relative to a control, in per cent. Take `CC(=O)Nc1ccc2c(CSc3nnc(-c4cccnc4)n3-c3ccc(C)cc3C)cc(=O)oc2c1`: the inhibition is -5.62%. As for `Cc1ccc(CNC(=O)CSc2nc(C)cc(C)c2C#N)cc1`, the inhibition was -9.02%. Next, `C/C(=N\NC(=O)C1(C)NC(C)(C)Cc2ccccc21)c1ccccc1` (centres undefined): 1.17%; `COc1ccc(C(=O)Nc2ccc(N3CCN(c4ccc(OC)cc4)CC3)c(C#N)c2)cc1`: -7.83%. Next, `COc1ccc(-n2c(=S)[nH]c3cc(C(=O)NCCCN4CCCC4=O)ccc3c2=O)cc1OC`: -1.47%; `CC(=O)COC(=O)CNC(=O)c1ccc(Br)cc1`: -5.11%. Regarding `Cc1cccc(N(Cc2cc3ccccc3[nH]c2=O)C(=O)c2ccco2)c1C`, the inhibition was 4.31%. Next, `COc1ccc(NC(=O)CCOc2ccccc2)c(OC)c1`: -0.51%. With `COC(=O)c1cccc(NC(=O)CCCOc2cccc(C)c2)c1`, the inhibition is -9.57%. Next, `O=C(CCCCCNC(=S)Nc1ccccc1)C[N+](=O)[O-]`: -1.95%; `Cc1[nH]n2c(=O)c3c(nc2c1-c1ccccc1)CCC3`: 3.85%. For the molecule `Cc1c(-c2ccccc2)[nH]n2c(=O)c3c(nc12)CCCC3`, the inhibition is 6.84%.

Take `CN(C)c1cc(-c2cccc([N+](=O)[O-])c2)oc(=O)c1Cl`: the inhibition was 1.64%. Next, `Cc1ccc(C(=O)N[C@@H](C)CN2C3=NC[C@H](Cc4ccccc4)N3C[C@H]2Cc2ccc(O)cc2)cc1Br`: 21.4%. For `COc1ccc(C[C@@H]2CN3C(=NC[C@@H]3C)N2C[C@H](C)NC(=O)c2ccc(C)c(Br)c2)cc1`, the inhibition is 8.27%. Next, `Cc1ccc(C(=O)NCCN2C3=NC[C@H](Cc4ccc(O)cc4)N3C[C@H]2Cc2ccc(O)cc2)cc1Br`: 13.6%; `Cc1ccc(C(=O)NCCN2C3=NC[C@@H](Cc4ccccc4)N3C[C@H]2Cc2ccc(O)cc2)cc1Br`: 40.7%. With `Cc1cc(=O)oc(C)c1C(=O)Nc1cccc(F)c1`, the inhibition was -6.13%.

For `CNC(=S)Nc1cccc(C(C)=O)c1`, the inhibition is -3.56%. In the case of `Cc1ccc(N=C2NC(=O)/C(=C/c3cccnc3)S2)c(C)c1`, the inhibition was 20.4%.

Regarding `COCCCn1c(SCc2cccc(OC)c2)nc2cc(OC)c(OC)cc2c1=N`, the inhibition was 6.91%. As to `COc1cc2nc(SCc3ccc(Cl)cc3Cl)n(Cc3cccs3)c(=N)c2cc1OC`, the inhibition was 11.9%. Next, `COc1cc2nc(SCc3ccc(F)cc3)n(Cc3cccs3)c(=N)c2cc1OC`: 8.63%.

On to `COc1ccc(-c2nc(Cn3c(SCc4cccc(F)c4)nc4ccncc43)c(C)o2)cc1OC`, for which the inhibition was 55.2%. With `COCCCn1c(SCc2ccc(OC)cc2)nc2cc(OC)c(OC)cc2c1=N`, the inhibition is 1.79%. For `COc1cc2nc(SCc3ccc(C(F)(F)F)cc3)n(Cc3cccs3)c(=N)c2cc1OC` the value was -5.09%; for `COCCCn1c(SCc2ccccc2)nc2cc(OC)c(OC)cc2c1=N`, 0.99%; for `COc1ccc(-c2nc(Cn3c(SCc4ccc(F)cc4)nc4ccncc43)c(C)o2)cc1OC`, 67.8%. With `O=C(C(=O)N1CCc2ccccc2C1)c1cn(CC(=O)N2CCOCC2)c2ccccc12`, the inhibition was -0.84%. Next, `CCOC(=O)/C=C(\C)N1N=C(c2ccccc2)CC1c1ccccc1` (centres undefined): 33.1%. Next, `C=CCOc1ccccc1CNCCc1ccc(S(N)(=O)=O)cc1`: 0.31%; `CCOC(=O)c1cccc(NC(=S)NCc2ccc(C)cc2)c1`: 2.33%. For `COCCNC(=O)c1cccc(C)c1[N+](=O)[O-]` the value was 3.44%; for `CC1CC1C(=O)OCC(=O)Nc1cccc(S(=O)(=O)NC2=NCCCCC2)c1` (centres undefined), -7.4%; for `COc1ccc(CCNC(=O)C2CC3Cn4c(nc5ccccc54)C3N2Cc2ccccc2)cc1` (centres undefined), -0.23%. With `Cc1ccc(S(=O)(=O)CCC(=O)OCC(=O)N2CC(=O)Nc3ccccc32)cc1`, the inhibition was -1.54%. For `COc1ccc(-n2c(SCC(=O)Nc3cc(C(=O)O)ccc3C)nc3ccccc3c2=O)cc1Cl` the value was -8.45%; for `CN1/C(=C\C(=O)c2cncc(Br)c2)C(C)(C)c2ccccc21`, 25.1%. Turning to `CN1/C(=C\C(=O)c2cccnc2)C(C)(C)c2ccccc21`, the inhibition is -3.35%. Next, `Cc1ccc2cc3cc(C(=O)N4CCC5(CC4)OCCO5)oc3nc2c1`: -1.4%. For the molecule `COc1ccc2nc3oc(C(=O)N4CCC5(CC4)OCCO5)cc3cc2c1`, the inhibition is 5.85%. Next, `CCN(C(=O)CSc1cc(C)c2cccc(C)c2n1)C1CCS(=O)(=O)C1` (centres undefined): 1.8%. Turning to `O=C(CCC1CCCN(C(=O)CC2=CCCCC2)C1)N1CCN(c2ccccn2)CC1` (centres undefined), the inhibition is 8.51%. Next, `CCSc1nnc([C@H](Cc2ccccc2)NC(=O)OC(C)(C)C)o1`: 14.6%; `O=C(NCCCO)NC12CC3CC(CC(C3)C1)C2`: 1.78%. For the molecule `COc1ccc(CCNC(=O)NC23CC4CC(CC(C4)C2)C3)cc1OC`, the inhibition was -2.6%. As to `NS(=O)(=O)c1ccc(CCNC(=O)NC23CC4CC(CC(C4)C2)C3)cc1`, the inhibition is 3.03%. For `O=C(NCCC1=CCCCC1)NC1CCCCC1` the value was -1.65%; for `CCOC(=O)c1cc(-c2ccccc2)nn1-c1ccccn1`, -4.13%.

As to `C#CCOCCOCCOCCNc1nc(N2CCOCC2)nc(N2CCN(C(=O)Cn3cc(CCCN=C(N)N)nn3)CC2)n1`, the inhibition is -13.8%. Next, `CCN(CC)C(=O)c1cc2c(=O)c3cc(F)ccc3oc2nc1C`: 1.36%.

For the molecule `Cc1ccc(Nc2nc3ccccc3n3nnnc23)cc1`, the inhibition is -0.03%.

Take `CCC(=O)c1ccc(O)cc1`: the inhibition was 14.2%. Regarding `CCCCCCCC(=O)N/N=C(\C)c1ccc(O)cc1O`, the inhibition is 11.6%. For `CCCCC(=O)c1ccc(O)cc1O` the value was 77%; for `O=C(CCO)c1ccc(O)cc1`, 12.1%. Next, `O=C(NCc1ccc(Cl)cc1)c1noc2c1CCCCC2`: 4.19%; `COc1ccc(NC2=CC(=O)CC(c3ccccc3)C2)cc1` (centres undefined): -3.06%. `O=C(O)CC(CC(=O)Nc1ccc(F)c(Cl)c1)c1ccc(Cl)cc1Cl` (centres undefined): the inhibition was -8.97%.

Values taken from PubChem BioAssay AID1626 (SRMLSC, 2009).
